Vaccinia Venus: inhibitors of vaccinia virus (Venus reporter) | Vaccinia virus Venus reporter expression, fluorescence | Potency, µM (top dose mostly 36.5 µM), usual class: inhibitors | actives 0.46% (n = 330,000) | AID 720580; calls by dose curve; tested in A549 cells; further: nearly all actives have a fitted effect of over 30% in size
Lassa entry inh: inhibitors of Lassa virus binding or cell entry; Lassa virus pseudotype entry inhibition, cell reporter; Potency, µM (top dose mostly 37.9 µM), usual class: inhibitors; actives 1.2% (n = 300,000); calls by dose curve; tested in HEK293 cells; further: nearly all actives have a fitted effect of over 50% in size
VACV mCherry inh: vaccinia inhibition (mCherry reporter); Vaccinia virus mCherry reporter infection, fluorescence; Potency, µM (highest dose often 36.5 µM), hits mostly inhibitors; actives 0.63% (n = 310,000); calls by dose curve; tested in A549 cells; further: nearly all actives have a fitted effect of over 35% in size
HCMV antiviral: human cytomegalovirus inhibition; activity change, negative = inhibition, % at 57.5 µM; HFF cells, HCMV-luciferase reporter, 72 h; stronger effect = lower value; actives 4.5% (n = 410,000); AID 1259415; in the data active means activity change below about -60%; inconclusive means no clear call, values can overlap the other calls; inactive means above about -39%
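Inhibition of viral replication was scored as loss of reporter luminescence in HFFs infected with HCMV-luciferase (MOI 1 PFU/cell) for 72 h; compounds tested at 2 doses, normalized to buffer and Salinomycin controls.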
FMDV antiviral: foot and mouth disease virus antiviral activity; actives 1.2% (n = 410,000); Potency, µM (doses to about 57.9 µM), usual class: inhibitors; FMDV antiviral cell-based qHTS; calls by dose curve; tested in HEK293T cells; further: read-out not given here; nearly all actives have a fitted effect of over 45% in size
MARV entry inh: blocks Marburg virus binding to or entry into cells; Marburg virus pseudotyped entry inhibition, cell reporter; Potency, µM (top dose mostly 37.8 µM), hits mostly inhibitors; actives 1.8% (n = 300,000); AID 540276; calls by dose curve; tested in HEK293 cells
A number is an active result; - = inactive; ? = inconclusive; . = not tested or not shown; [ ] = dose if it differs, or a comment. Compounds with a hit are over-represented: about 6.5% of the library has one in this group of screens.

SMILES	Vaccinia Venus	Lassa entry inh	VACV mCherry inh	HCMV antiviral	FMDV antiviral	MARV entry inh
COc1ccc(-c2nc(CSCC(=O)N3CCN(c4cc(Cl)ccc4C)CC3)c(C)o2)cc1	?	-	?	-80	?	?
CN1CCN(C(=O)c2ccc3c(c2)S(=O)(=O)c2ccccc2C3=O)CC1	-	.	?	-62.5	-	.
CCN1CCN(S(=O)(=O)c2ccc(Cl)c(C(=O)Nc3ccccc3N3CCCCC3)c2)CC1	-	?	-	-	-	11.2µM
COC(=O)CN(c1cc(Cl)ccc1OC)S(=O)(=O)c1ccc(C)cc1	-	-	-	?	-	?
C=C1C=C(C(F)F)n2ncc(C(=O)NC(C)CC)c2N1 (centres undefined)	-	.	-	.	.	.
COc1ccc(Nc2ncnc3sc(-c4ccccc4)cc23)cc1OC	-	?	-	-62	-	?
Cc1ccc(C2=NC(C)(C)N=C2SCC(=O)Nc2ccc(Cl)cc2)cc1	?	-	?	-	32µM	?
O=C1NC[C@H](Cc2ccccc2)N(C[C@@H]2CCCN2C[C@H](Cc2ccccc2)N2C[C@H](Cc3ccccc3)N(CCc3ccccc3)C(=O)C2=O)C1=O	-	.	-	?	-	.
CNc1nc(N)c([N+](=O)[O-])c(NCc2ccccc2)n1	-	-	-	-	-	-
COC(=O)C1=C(c2ccc(-c3ccccc3)c(F)c2)C[C@@H]2CC[C@H]1N2C(=O)N1CCCC1	?	.	22.4µM	-72.2	-	.
C/C(=N\NC(=O)c1nnn(-c2nonc2N)c1CN1CCc2ccccc21)c1ccccc1O	.	.	.	-98.2	-	.
CCCCN1C(C)=CC(=C2C(=O)c3ccccc3C2=O)C=C1C	-	?	-	-	-	?
OC(c1ccccc1)(c1nc(/C=C/c2ccccc2)cs1)C(F)(F)F (centres undefined)	?	.	-	-60.5	-	.
O=C(/C=C1\NC2(CCCC2)Cc2ccccc21)N1CCOCC1	-	-	.	-	?	-
O=C(CSc1nnc(-c2ccc(F)cc2)c2ccccc12)Nc1c(F)cccc1F	.	?	.	-83.2	-	-
CC[C@]12C=CCN3CCC4(c5cc(Br)c(OC)cc5N(C)C4[C@@](O)(C(=O)OC)[C@@H]1OC(C)=O)C32 (some centres undefined)	.	-	.	-	-	-
Cc1nc(NCCc2ccc(S(N)(=O)=O)cc2)c2c(C)c(C)sc2n1	?	?	?	-88	22µM	?
Cc1ccccc1CCNC(=O)c1ccc2c(c1)nc1n2CCCCC1	-	?	-	-78.2	?	.
CNC(=O)c1ccc(NC(=O)c2ccccc2OCc2c(C)noc2C)cc1	-	.	?	-	-	.
CC1CCN(c2nc(CN3CCCCC3)nc3scc(-c4ccccc4)c23)CC1	-	?	-	?	32µM	?
CS(=O)(=O)c1cccc(NC(=O)C2CC2)c1	-	-	?	-	-	-
Cc1ccc(-n2c(SCC(=O)N3CC(=O)Nc4ccccc43)nc3ccccc3c2=O)cc1	?	-	-	-68	-	?
C=CCN1C(=O)/C(=C\c2ccc(N3CCOCC3)o2)C(=O)NC1=S	-	-	-	-	-	-
CCn1cc(C(=O)NCc2cccc(C(F)(F)F)c2)c(=O)c2ccc(C)nc21	.	.	.	-69.4	-	.
CCOC(=O)C1(Cc2ccc(Cl)cc2)CCN(CCCn2cccn2)CC1	-	?	-	-61.8	?	?
SMILES	Vaccinia Venus	Lassa entry inh	VACV mCherry inh	HCMV antiviral	FMDV antiviral	MARV entry inh
O=C(NCCc1cccs1)c1ccc(Cl)cc1	-	5.6µM	-	-	-	?
Cc1cc(C)n(C2CCCCC2OC(=O)CCc2ccccc2)n1 (centres undefined)	-	-	-	-	-	-
Cc1occc1C(=O)NNC(=O)CN1C(=O)NC2(CCCCC2)C1=O	-	-	-	-	-	-
Cc1c(C(=O)NCC(C)(C)N2CCOCC2)cnn1-c1ncc2c(n1)-c1ccccc1CC2	-	.	-	.	-	.
OC(CN1C2=NCCN2c2ccccc21)c1ccc2c(c1)OCO2 (centres undefined)	11.2µM	?	-[1.46 µM]	-	-	?
CCOc1ccccc1C(=O)Nc1cc2c(cc1N1CCOCC1)n(C)c(=O)n2C	-	-	-	-112	-	-
Nc1ncnc2c1ncn2[C@@H]1O[C@H](C(=O)NCC2CCN(Cc3ccccc3)CC2)[C@@H](O)[C@H]1O	-	.	-	-	-	.
O=C(CCl)NCc1cc(-c2ccc(Cl)cc2)no1	?	?	10µM	-112.8	?	?
CCCN(C(=O)c1sc2nc3n(c(=O)c2c1C)CCCC3)c1ccccc1C	-	-	?	-102	-	.
O=C(C1CCC1)N1CCc2cc(S(=O)(=O)Nc3ccc4c(c3)OCO4)ccc21	?	-	?	-72.0	-	?
CN(C(=O)CCc1nc(-c2ccccc2F)no1)c1ccc(Cl)cc1	-	-	-	-	-	-
CCOC(=O)C1=C[C@@]2(CC)CCCN3CCc4c(n1c1ccccc41)C32 (some centres undefined)	?	.	-	.	-	.
Cc1cc(=O)oc2cc(OCC(=O)N3c4ccccc4NC(=O)C3(C)C)ccc12	-	-	-	-	-	-
COC(=O)C1=C(c2ccc(-c3ccccc3)c(F)c2)C[C@@H]2CC[C@H]1N2C(=O)N1CCC(C)CC1	?	.	-	-	-	.
Cc1ccc2c(c1)C(c1ccc(F)cc1)N(C(=O)COc1ccc(Cl)cc1Cl)CC(=O)N2 (centres undefined)	-	?	-	-60	?	?
COc1ccccc1N1CCN(C(=O)c2[nH]c(C(F)(F)F)nc2-c2ccccc2)CC1	?	.	-	-64	-	.
O=C(CCl)N1N=C(c2ccco2)CC1c1ccco1 (centres undefined)	-	?	?	-72.1	-	?
COCCN(C(=O)CSc1nnc(-c2ccc(C)c(C)c2)o1)c1c(N)n(CC(C)C)c(=O)[nH]c1=O	?	-	?	-	-	-
Cc1ccc(C(C(=O)NCC2CCCO2)N(C(=O)c2snc(C(N)=O)c2N)c2ccc(F)cc2)o1 (centres undefined)	-	?	-	-75	-	?
O=C(CCN1CCOCC1)c1ccc(N2CCCCC2)cc1	?	.	?	-	-	.

Screening results deposited in PubChem by National Center for Advancing Translational Sciences (NCATS).
